# Measurements: PubChem BioAssay (NCATS)
# Where “and” joins values, the source holds several entries; their conditions need not be identical. Equal entries are not always repeated. Inconclusive results are not listed. Calls of active or inactive are those of the source. Calls come from the whole dose curve; as a rule, active = well fitted inhibition curve with a large enough effect; inconclusive = small, poorly fitted or top-dose-only effect; inactive = no such curve, though single readings can be large or run the other way.
# Test: Primary qHTS for inhibitors of nuclear receptor binding SET domain protein 2 (NSD2) in an RCH-ACV wild type WT cells (2C) (AID 1645877); note: nearly all actives have a fitted effect of over 70% in size
# Conditions: RCH-ACV (leukaemia line) NSD2 WT (2C) viability, CellTiter-Glo, 72 h; series mostly up to 44.9 µM; activity change, negative = cell killing: at the top concentration
# % is set by controls: 0 for no effect and ±100 for the full control effect; potency is the fitted concentration of half-maximal effect.
Compound,outcome,"activity change, negative = cell killing",Potency
CC(C)(O)C(Cl)(Cl)Cl,inactive,,
C[C@@H]1CN(C2CCC(C#N)(c3ccc(F)cc3)CC2)CC[C@]1(C(=O)O)c1ccccc1 (stereo not given in full),,-7.29% (inactive),
O=C(CCCCl)c1ccc(F)cc1,inactive,,
NC(=O)CN1CCCC1=O,,5.1% (inactive),
O=C(O)CCCCCCNC1c2ccccc2CCc2ccccc21,inactive,,
COc1ccc2c3c1O[C@H]1[C@@H](O)C=C[C@H]4[C@@H](C2)N(C)CC[C@@]341,,,6.72 µM (active)
C[C@@H]1O[C@@H](O[C@@H]2C=C3CC[C@@H]4[C@H](CC[C@]5(C)[C@@H](c6ccc(=O)oc6)CC[C@]45O)[C@@]3(C)CC2)[C@H](O)[C@H](O)[C@H]1O,,,13.2 nM (active) and 7.5 nM (active)
C[C@]12CC[C@H](O)CC1=CC[C@@H]1[C@@H]2CC[C@]2(C)C(=O)CC[C@@H]12,,-18.4% (inactive),
COc1ccc(C(=O)N2CCCC2=O)cc1,,,inactive
CC(C)=CCN1CC[C@@]2(C)c3cc(O)ccc3C[C@@H]1[C@@H]2C,,,11.9 µM (active)
O=C(O)c1nn(Cc2ccc(Cl)cc2Cl)c2ccccc12,,,inactive
CC[C@H](O)C(C[C@H](C)N(C)C)(c1ccccc1)c1ccccc1,,-7% [at 91.9 µM] (inactive),
Oc1ccc2[nH]cc(CCCCN3CC=C(c4ccccc4)CC3)c2c1,,,7.5 µM (active)
N#Cc1nn(-c2c(Cl)cc(C(F)(F)F)cc2Cl)c(N)c1S(=O)C(F)(F)F (stereo not given),,,21.1 µM (active)
c1ccc2nc(N3CCNCC3)ccc2c1,,-10.5% (inactive),
CC[C@]1(O)CC[C@H]2[C@@H]3CCC4=CCCC[C@@H]4[C@H]3CC[C@@]21C,,,7.5 µM (active)
CCC1(c2ccccc2)CCC(=O)NC1=O (stereo not given),,-9.85% (inactive),
O=C(CBr)Nc1ccc(Cl)cc1C(=O)c1ccccc1F,,-0.629% (inactive),

Compound,outcome,"activity change, negative = cell killing",Potency
C[C@]12CC[C@H]3[C@@H](CCC4=CC(=O)CC[C@@H]43)[C@@H]1CC[C@@H]2O,,-18.6% (inactive),
COCC(=O)N(c1c(C)cccc1C)C(C)C(=O)OC (stereo not given),,4.49% (inactive),
CC(C)[N+](C)(CCC(C(N)=O)(c1ccccc1)c1ccccc1)C(C)C,inactive,,
COC(=O)C1=CCCN(C)C1,,6.33% (inactive),
CCOC(=O)C(c1c(O)c2ccccc2oc1=O)c1c(O)c2ccccc2oc1=O,inactive,,
NCc1cccnc1,,-0.475% (inactive),
CCCCCCCCC(=O)NCc1ccc(O)c(OC)c1,,-95% (inactive),
C[C@]12CC[C@H]3[C@@H](CCC4=CC(=O)CC[C@@]43C)[C@@H]1CC[C@@H]2C(=O)O,,1.78% (inactive),
CN1C(=O)[C@@H](NC(=O)c2cc3ccccc3[nH]2)N=C(c2ccccc2)c2ccccc21,,-11.1% (inactive),
C1CN2CCC1CC2,,3.63% (inactive),
CC(CC(C(N)=O)(c1ccccc1)c1ccccc1)N(C)C (stereo not given),,-4.85% (inactive),
O=C1CN2CCOC2(c2ccccc2Cl)c2cc(Cl)ccc2N1 (stereo not given),,-21.7% (inactive),
CCOC(=O)NC(O)C(Cl)(Cl)Cl (stereo not given),,-9.86% (inactive),
C[C@H](CN1CCOCC1)C(C(=O)N1CCCC1)(c1ccccc1)c1ccccc1,,-3.96% [at 155 µM] (inactive),
CN(C)CCc1c[nH]c2ccccc12,,-6.49% [at 155 µM] (inactive),
C[C@]12CC[C@H]3[C@@H](CC=C4C[C@@H](O)CC[C@@]43C)[C@@H]1CC[C@@H]2O,,-8.67% (inactive),
ClC1=C(Cl)C2(Cl)C(CBr)CC1(Cl)C2(Cl)Cl (stereo not given),,7.23% (inactive),
